Assay results: PubChem BioAssay (NCATS)
Values joined by “and” are separate entries in the source; they are usually repeats but may differ in a detail not shown here. Equal values may be shown once. Results filed as inconclusive are left out. Active and inactive are the calls of the source. Unless noted, calls come from the whole dose curve; as a rule, active = well fitted curve in the direction sought with a large enough effect; inconclusive = small, poorly fitted or top-dose-only effect, or another doubt; inactive = no such curve, though single readings can be large; an effect the other way counts as inactive or inconclusive.

Key:
[1] = Cell Viability - BJ (AID 421; calls by dose curve;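 note: potency is the fitted concentration of half-maximal effect; cells exposed to compound for 40 hours at 37 °C before readout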); settings: BJ fibroblast viability, qHTS
How it was run: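 Quantitative HTS: ATP depletion in BJ cells after 40 hr compound exposure in complete culture medium, detected with CellTiter-Glo; AC50 from standard Hill fits.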

[2] = Cell Viability - HepG2 (AID 433; calls by dose curve;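 note: potency is the fitted concentration of half-maximal effect; potency for ATP loss meaning cytotoxicity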); settings: qHTS
How it was run: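 Read-out is luciferase-based quantitation of cellular ATP as a measure of viable HepG2 cells after 40 h treatment at 37 °C. Signal decrease is scaled between DMSO-only and 100 uM tamoxifen controls, with AC50 fitted by the Hill equation.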

[3] = Cell Viability - MRC5 (AID 434; calls by dose curve;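 note: potency is the fitted concentration of half-maximal effect; cells exposed to compound for 40 hours at 37 °C; potency reflects cytotoxicity seen as loss of intracellular ATP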); settings: MRC5 lung fibroblast viability, qHTS
How it was run: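 Decrease in intracellular ATP, quantified by luciferase light output, reflects compound toxicity toward MRC5 cells exposed for 40 hr in complete culture medium. Concentration-response curves, scaled between DMSO and 100 uM tamoxifen, gave AC50 values.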

[4] = Cell Viability - SK-N-SH (AID 435; calls by dose curve; note: potency is the fitted concentration of half-maximal effect); settings: SK-N-SH neuroblastoma cell viability qHTS
How it was run: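 Luminescent ATP signal served as the viability read-out after 40 hours of compound treatment of human neuroblastoma SK-N-SH cells. Concentration-response data, scaled between DMSO and 100 uM tamoxifen, gave AC50 values by standard Hill modeling.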

[5] = Cell Viability - NIH 3T3 (AID 541); settings: NIH 3T3 cell viability, qHTS; activity change, negative = cytotoxicity: at 92.2 µM (top of the series);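 note: plate controls were DMSO alone for no effect and tamoxifen positive control for full effect; nearly all actives have a fitted effect of over 25% in size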
How it was run: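 qHTS format; 40 hr compound exposure, 37 °C; CellTiter-Glo luminescence (cellular ATP) read-out after 20 min at RT. Decrease in ATP = cytotoxicity; AC50 from standard Hill fit.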

[6] = Cell Viability - HUV-EC-C (AID 542); settings: HUV-EC-C endothelial cell viability, qHTS; series mostly up to 92.2 µM; note: % is set by controls: 0 for no effect and ±100 for the full control effect; nearly all actives have a fitted effect of over 35% in size
How it was run: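 Luminescent ATP read-out (CellTiter-Glo, 20 min room temperature) after 40 hr compound treatment of HUV-EC-C cells at 37 °C. Concentration-response data fitted with the standard Hill equation to give AC50; tamoxifen and doxorubicin served as positive controls.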

[7] = Cell Viability - H-4-II-E (AID 543); settings: H-4-II-E rat hepatoma viability; series mostly up to 92.2 µM; note: % is set by controls: 0 for no effect and ±100 for the full control effect; nearly all actives have a fitted effect of over 35% in size
How it was run: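 qHTS, rat hepatoma H-4-II-E, 1500 cells/well; 40 hr compound exposure, 37 °C; CellTiter-Glo ATP luminescence after 20 min RT; AC50 by standard Hill fit.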

[8] = Cell Viability - SH-SY5Y (AID 544); settings: SH-SY5Y neuroblastoma cell viability; viability change, negative = cytotoxic: at 92.2 µM (top of the series); note: nearly all actives have a fitted effect of over 55% in size
How it was run: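 SH-SY5Y, 1500 cells/well, 5 hr pre-incubation 37 °C; cpd 40 hr 37 °C; CellTiter-Glo 20 min RT; luminescence (ATP) read. qHTS concentration-response, Hill fit → AC50. Tamoxifen, doxorubicin as positive controls.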

[9] = Cell Viability - Renal Proximal Tubule (AID 545); settings: renal proximal tubule cells viability; at 91.7 µM (top of the series), primary cells of rat origin unless noted; note: nearly all actives have a fitted effect of over 40% in size
How it was run: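 Luminescent ATP signal (CellTiter-Glo) served as the viability read-out after 40 hr compound exposure of freshly isolated rat proximal tubule cells at 37 °C. Concentration-dependent ATP loss was fitted with the Hill equation to give AC50.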

[10] = Cell Viability - Mesenchymal (AID 546); settings: mesenchymal cells viability, qHTS; series mostly up to 91.7 µM;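 note: cells exposed to compound for 40 hours before reading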
How it was run: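 In this qHTS cytotoxicity format, glomerulus-derived human mesenchymal kidney cells received compound for 40 hr, then luciferase-based ATP quantitation. Concentration-response data were fitted with the Hill equation.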

[11] = Cellular Toxicity (caspase-3) Jurkat (AID 655); settings: Jurkat caspase-3 activation, luminescence, DMSO = 0%, tamoxifen = 100%; at 92.2 µM (top of the series);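 note: cells exposed to compound for 16 h at 37 °C before reading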
How it was run: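 5000 Jurkat cells/well; compound 16 hr, 37 °C; Caspase-Glo 3/7 added, 20 min RT; luminescence read. Norm: DMSO = 0%, tamoxifen 100 uM = 100%. AC50, Hill model.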

[12] = Cellular Toxicity (caspase-3) HUV-EC-C (AID 656); settings: HUV-EC-C cells, caspase-3 activation (apoptosis), vehicle = 0, 100 µM tamoxifen = 100%; series mostly up to 92.2 µM
How it was run: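 qHTS; HUV-EC-C, 1000 cells/well; 5 hr settle, 16 hr cmpd, 37°C; Caspase-Glo 3/7, 20 min RT; luminescence. Norm: DMSO = 0%, tamoxifen 100 uM = 100%. Hill-fit AC50.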

[13] = qHTS Assay for Identification of Small Molecule Inducers of Hypoxia Response (AID 2120; active = well fitted curve in the direction sought with a large enough effect in the signal ratio, with a control signal flat, not every such curve was filed as active; the % refers to the signal ratio; note: 0% is about no effect); settings: hypoxia response reporter cells, beta-lactamase ratio readout; series mostly up to 104 µM
How it was run: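 Read-out: CCF4 FRET emission ratio 460nm/530nm (excitation 405nm), converted to %Activity, with AC50 fitted across a compound titration. ME-180 cells carried an HRE-driven beta-lactamase reporter; compound exposure 17 h, 37 degrees C.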

[14] = qHTS assay for small molecule agonists of retinoid X receptor alpha signaling (AID 588544); settings: HEK293T RXRa-UAS-bla, beta-lactamase reporter, 18 h; 530 nm emission
[15] = qHTS assay for small molecule antagonists of retinoid X receptor alpha signaling (AID 588546; active = well fitted inhibition curve with a large enough effect in the signal ratio, with a control signal flat, not every such curve was filed as active; the % refers to the signal ratio;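 note: cells stimulated with 9-cis-retinoic acid as agonist; % is set by controls: 0 for no effect and ±100 for the full control effect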); settings: HEK293T RXRa-UAS-bla, beta-lactamase ratio, antagonist mode; measured here: W530 green channel, cytotoxicity proxy
How it was run: (§1)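 Beta-lactamase reporter inhibition, read as CCF4 fluorescence ratio (ex 405, em 460/530 nm) after 2 h at RT. HEK293T UAS-bla cells, 2500/well, were stimulated with 9-cis-RA at 500 or 100 nM final alongside test compound for 18 h at 37 C.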

[16] = biological target: Retinoic acid receptor RXR-alpha (Homo sapiens) (UniProt P19793); assay: as above; settings: HEK293T RXRa-UAS-bla, beta-lactamase ratio, antagonist mode
Chain of Retinoic acid receptor RXR-alpha (Homo sapiens) (P19793 whole entry, looked up): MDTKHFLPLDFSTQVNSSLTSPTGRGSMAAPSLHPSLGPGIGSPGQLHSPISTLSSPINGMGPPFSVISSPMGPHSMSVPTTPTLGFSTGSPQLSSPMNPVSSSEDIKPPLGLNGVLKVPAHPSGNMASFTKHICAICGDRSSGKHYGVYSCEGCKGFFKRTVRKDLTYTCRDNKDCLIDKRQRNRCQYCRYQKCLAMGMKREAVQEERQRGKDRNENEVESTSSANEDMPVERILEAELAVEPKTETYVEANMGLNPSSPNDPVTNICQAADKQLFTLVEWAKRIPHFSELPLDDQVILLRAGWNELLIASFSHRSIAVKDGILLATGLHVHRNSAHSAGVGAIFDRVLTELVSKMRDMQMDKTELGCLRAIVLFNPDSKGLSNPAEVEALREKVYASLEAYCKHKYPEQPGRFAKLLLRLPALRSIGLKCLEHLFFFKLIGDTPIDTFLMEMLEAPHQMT
How it was run: as §1

[17] = biological target: Peroxisome proliferator-activated receptor alpha (Homo sapiens) (UniProt Q07869); assay: qHTS assay for small molecule agonists of the peroxisome proliferator-activated receptor alpha (PPARalpha) signaling pathway (AID 651778); settings: PathHunter PPARalpha complementation, chemiluminescence, 6 h; stronger effect = higher value; note: % of control where 0% means no effect
Chain of Peroxisome proliferator-activated receptor alpha (Homo sapiens) (Q07869 whole entry, looked up): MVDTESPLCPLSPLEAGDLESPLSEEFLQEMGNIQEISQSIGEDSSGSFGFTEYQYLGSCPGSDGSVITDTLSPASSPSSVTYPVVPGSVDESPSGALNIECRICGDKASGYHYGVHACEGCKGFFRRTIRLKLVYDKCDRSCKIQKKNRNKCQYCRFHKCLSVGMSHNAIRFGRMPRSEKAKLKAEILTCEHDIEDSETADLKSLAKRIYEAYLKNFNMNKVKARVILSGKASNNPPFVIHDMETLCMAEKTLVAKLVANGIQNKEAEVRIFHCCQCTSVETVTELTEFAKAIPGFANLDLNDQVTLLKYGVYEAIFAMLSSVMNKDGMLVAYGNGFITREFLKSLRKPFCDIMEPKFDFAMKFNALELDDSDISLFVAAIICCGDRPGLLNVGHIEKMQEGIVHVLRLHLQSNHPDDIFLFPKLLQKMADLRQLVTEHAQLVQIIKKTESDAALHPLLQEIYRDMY
How it was run: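 Cells plated at 2,000/well and held overnight at 37 C, 5% CO2, then compound added by pin tool for 6 hr; after PathHunter detection reagent and 60 min at room temperature, chemiluminescence from enzyme complementation was read.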

[18] = qHTS assay for small molecule agonists of the antioxidant response element (ARE) signaling pathway measured by Nrf2-dependant transcriptional activity - cell viability counter screen (AID 720653; active = well fitted curve in the direction sought with a large enough effect in the repeat runs; an effect the other way counts as inactive or inconclusive; note: % is set by controls: 0 for no effect and ±100 for the full control effect); settings: ARE-bla HepG2 viability, CellTiter-Glo ATP luminescence, 16 h; stronger effect = lower value
How it was run: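 ARE-bla HepG2 cells (2,000/well) rested 5 hrs at 37C/5% CO2, then exposed to compounds in DMSO for 16 hrs. Viability was read in the same wells as intracellular ATP by luminescence, 30 min at room temperature after reagent addition.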

[19] = qHTS assay for cell viability of HEK293 cells (AID 743288); settings: ATP luminescence (CellTiter-Glo), 18 h; max response: stronger effect = lower value; note: % is set by controls: 0 for no effect and ±100 for the full control effect; nearly all actives have a fitted effect of over 50% in size
How it was run: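 Viable-cell counts were inferred from luciferase-based ATP content in HEK293 cells seeded at 2,000/well, pre-incubated ≥5 h, then dosed with DMSO-solubilised compounds for 18 h at 37 C.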

[20] = qHTS assay for cell viability of the p53RE-bla HCT-116 cell line (AID 743292); settings: p53RE-bla HCT-116 viability, ATP luminescence, 16 h; series mostly up to 95 µM; note: % is set by controls: 0 for no effect and ±100 for the full control effect; nearly all actives have a fitted effect of over 55% in size
How it was run: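 Viability of compound-treated p53RE-bla HCT-116 cells is taken from ATP-dependent luciferase luminescence. Treatment lasts 16 h at 37 C after a 5 h settling period; detection follows 30 min at room temperature.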

Row | Structure (SMILES) | Potency [1] | Potency [2] | Potency [3] | Potency [4] | activity change, negative = cytotoxicity [5] | Potency [6] | Potency [7] | Potency [8] | activity change, negative = cytotoxicity [9] | outcome [10] | caspase-3 activation [11] | outcome [12] | outcome [13] | max response [14] | max response [15] | max response [16] | max response [17] | max response [18] | max response [19] | Potency [20]
1 | O=C(Cl)C(Cl)(Cl)Cl | > 92 µM (inactive) | > 92 µM (inactive) | > 92 µM (inactive) | > 92 µM (inactive) | 1.81% (inactive) | inactive | inactive | inactive | 0.33% (inactive) | inactive | 3.49% (inactive) | inactive | inactive | 2.41% | 2.3% | 2.98% (inactive) | -1.02% (inactive) | -1.42% (inactive) | -17% (inactive) | inactive
2 | Cc1ccc([N+](=O)[O-])cc1C | > 92 µM (inactive) | > 92 µM (inactive) | > 92 µM (inactive) | > 92 µM (inactive) | -7.46% (inactive) | inactive | inactive | inactive | -10.6% (inactive) | inactive | -0.46% (inactive) | inactive | inactive | -11.5% | -4.65% and -9.04% | 17.5% (inactive) and -26.4% (inactive) | -4.21% (inactive) and -1.01% (inactive) | 4.05% (inactive) and -7% (inactive) | -0.535% (inactive) and -15% (inactive) | inactive
3 | C1CCC2CCCCC2C1 (stereo not given) | > 92 µM (inactive) | > 92 µM (inactive) | > 92 µM (inactive) | > 92 µM (inactive) | -13.5% (inactive) | inactive | inactive | inactive | -9.71% (inactive) | inactive | 1.3% (inactive) | inactive | inactive | -13.4% | -2.39% | -5.58% (inactive) | -8.42% (inactive) | 2.05% (inactive) | 0.933% (inactive) | inactive
4 | CC(Cl)Cl | > 92 µM (inactive) | > 92 µM (inactive) | > 92 µM (inactive) | > 92 µM (inactive) | -15.4% (inactive) | inactive | inactive | inactive | -11.4% (inactive) | inactive | 1.86% (inactive) | inactive | inactive | -6.24% | -2.19% | 21.2% (inactive) | 4.62% (inactive) | -2.99% (inactive) | -4.5% (inactive) | inactive
